Consider 13 compounds from PubChem BioAssay (NCI).

About 83,000 compounds went through this panel and 20% of them were active in at least one assay; those are over-represented in the sample as a whole.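 Plates (96-well) were seeded with cells, treated with compound at one concentration, and incubated for 48 hours before percent growth was determined.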 A number with no mark means an inactive call. Activity calls are given as the source filed them. The calls were made as follows: active = growth percent below 10; inactive = the rest.

Some test systems named below: SR leukemia; RPMI-8226 leukemia; OVCAR-8 ovarian; OVCAR-5 ovarian; SK-OV-3 ovarian; IGROV1 ovarian; OVCAR-3 ovarian; HS 578T breast; NCI/ADR-RES ovarian; T-47D breast; BT-549 breast; MDA-MB-435 melanoma; SW-620 colon; MCF7 breast; HCT-116 colon; HCC-2998 colon; KM12 colon; OVCAR-4 ovarian.
Experiment in all cases: NCI-60 one-dose screen, 48 h (100 = growth as untreated, 0 = no growth, -100 = all killed)
Common to all, as to details: 10 µM unless noted

Regarding `O=c1oc2c(cc1-c1ccccc1)c(=O)[nH]c1ccccc12`, the growth in the assay with SR leukemia is 108%; with RPMI-8226 leukemia it was 101%; in the assay with OVCAR-8 ovarian it was 95.7%; in the assay on OVCAR-5 ovarian it was 103%; in the assay on SK-OV-3 ovarian, 105%; in the assay on IGROV1 ovarian, 103%. Moreover, the growth in the assay on OVCAR-3 ovarian was 112%; with HS 578T breast, 98.1%; in the assay on NCI/ADR-RES ovarian, 102%; in the assay on T-47D breast, 95.4%; in the assay on BT-549 breast, 97.5%; in the assay on MDA-MB-435 melanoma, 97.7%. Besides, the growth with SW-620 colon was 105%; with MCF7 breast, 87.3%; in the assay on HCT-116 colon it was 97.1%; with HCC-2998 colon, 105%; in the assay with KM12 colon, 101%.

`CNCCCNc1nc2ccccc2c2c(=O)c3cc(Cl)ccc3sc12`: the growth in the assay on SR leukemia was -39.9% (active); in the assay on RPMI-8226 leukemia, -25.3% (active); in the assay on OVCAR-8 ovarian it was 24.5%; with OVCAR-5 ovarian, 47.1%; with OVCAR-4 ovarian, 63.6%; in the assay on IGROV1 ovarian it was 33.2%. Moreover, the growth in the assay on HS 578T breast is 59.9%; in the assay on NCI/ADR-RES ovarian, 44.3%; in the assay with T-47D breast it was 48.5%; in the assay on BT-549 breast, 92.4%; in the assay on MDA-MB-435 melanoma, -18.5% (active); in the assay on MCF7 breast, -77.3% (active). Also, the growth in the assay with HCT-116 colon is -92.1% (active); in the assay with HCC-2998 colon, -89.8% (active); with KM12 colon, -24.6% (active).

Consider `Clc1cccc(C2Cc3cnccc3-c3[nH]c4ccncc4c32)c1` (stereo not given), for which the growth in the assay with SR leukemia is 36.5%; in the assay on RPMI-8226 leukemia, 14.1%; in the assay with OVCAR-8 ovarian, 56.4%; with OVCAR-5 ovarian, 86.4%; in the assay with SK-OV-3 ovarian it was 50.9%; in the assay on IGROV1 ovarian, 52.7%. Besides, the growth is 85% in the assay with HS 578T breast; 47.7% in the assay on NCI/ADR-RES ovarian; 34.4% in the assay with T-47D breast; 50.1% with BT-549 breast; 39.5% in the assay on MDA-MB-435 melanoma; 44.7% with SW-620 colon. The growth is 20.4% in the assay with MCF7 breast, 32.5% in the assay with HCT-116 colon, 76.7% in the assay on HCC-2998 colon and 44.3% with KM12 colon.

Regarding `CCN1C2CCC1/C(=C\c1ccccc1)C(=O)/C2=C/c1ccccc1`, the growth in the assay with SR leukemia was 27.3%; with RPMI-8226 leukemia, 38.2%; in the assay on OVCAR-8 ovarian, 22.5%; in the assay with OVCAR-5 ovarian it was 88.3%; in the assay on SK-OV-3 ovarian it was 78.5%; in the assay with IGROV1 ovarian, 49.9%. Also, the growth with OVCAR-3 ovarian is 13%; with HS 578T breast it was 71.4%; in the assay with NCI/ADR-RES ovarian, 15.1%; in the assay on BT-549 breast it was 48.6%; in the assay with MDA-MB-435 melanoma, 30.7%; in the assay with SW-620 colon, 42.4%. Moreover, the growth is 25.2% in the assay on MCF7 breast, 15.6% with HCT-116 colon, 80.1% in the assay with HCC-2998 colon and 20.6% with KM12 colon.

Turning to `CCOC(=O)CNC1=C(Cl)C(=O)N(Cc2ccc(Cl)cc2)C1=O`, the growth is 105% in the assay with SR leukemia; 96.6% in the assay with RPMI-8226 leukemia; 100% with OVCAR-8 ovarian; 96.2% in the assay on OVCAR-5 ovarian; 101% with OVCAR-4 ovarian; 97.9% in the assay with IGROV1 ovarian. Moreover, the growth is 105% in the assay with OVCAR-3 ovarian; 101% in the assay with HS 578T breast; 93.3% with T-47D breast; 109% in the assay with BT-549 breast; 105% in the assay on MDA-MB-435 melanoma; 99.8% in the assay on SW-620 colon. Moreover, the results for the growth in the assay on MCF7 breast, with HCT-116 colon and in the assay on KM12 colon were 99.7%, 102% and 110%, respectively.

Take `O=C(NCCCCO)c1cncnc1Nc1ccc2c(ccn2Cc2cccc(F)c2)c1`: the growth was 93.4% in the assay with SR leukemia; 95.3% with RPMI-8226 leukemia; 101% in the assay with OVCAR-8 ovarian; 86.3% in the assay with OVCAR-5 ovarian; 89.8% in the assay on SK-OV-3 ovarian; 88.1% in the assay with IGROV1 ovarian. In addition, the growth in the assay with OVCAR-3 ovarian was 98.5%; in the assay with HS 578T breast it was 94.1%; in the assay with NCI/ADR-RES ovarian, 91.3%; with T-47D breast it was 83.3%; in the assay on BT-549 breast, 88.6%; in the assay on MDA-MB-435 melanoma, 92.1%. The growth in the assay on SW-620 colon was 105%; with MCF7 breast it was 96.8%; with HCC-2998 colon, 93.4%; in the assay with KM12 colon, 97.4%.

Regarding `C[C@H](c1nc2ccc(C#N)cc2[nH]1)[C@H]1CC[C@H]2[C@@H]3CCC4=CC(=O)CC[C@]4(C)[C@H]3CC[C@]12C`, the growth in the assay on SR leukemia is 34.6%; in the assay with RPMI-8226 leukemia, 20.3%; in the assay with OVCAR-8 ovarian it was 79.6%; with OVCAR-5 ovarian, 85.3%; in the assay with OVCAR-4 ovarian, 46%; in the assay with IGROV1 ovarian, 66.9%. In addition, the growth in the assay on OVCAR-3 ovarian was 72.1%; in the assay on HS 578T breast it was 63.4%; in the assay on NCI/ADR-RES ovarian, 67.5%; with BT-549 breast it was 58.9%; with MDA-MB-435 melanoma, 84.2%; in the assay with SW-620 colon, 89.1%. The growth in the assay with MCF7 breast was 59.5%; with HCT-116 colon it was 49.7%; with HCC-2998 colon, 67.4%; in the assay on KM12 colon, 68.9%.

As to `CCN(CC)CCOc1ccc(Nc2ncc3cc(-c4c(Cl)cccc4Cl)c(=O)n(CCOC)c3n2)cc1`, the growth with SR leukemia was -30.8% (active); with RPMI-8226 leukemia, 2.23% (active); with OVCAR-8 ovarian it was 9.23% (active); in the assay on OVCAR-5 ovarian it was 2.15% (active); with SK-OV-3 ovarian, 2.93% (active); in the assay on IGROV1 ovarian, -21.9% (active). Also, the growth was -22% (active) with OVCAR-3 ovarian; 8.49% (active) in the assay with HS 578T breast; 6.66% (active) in the assay with NCI/ADR-RES ovarian; 29.4% in the assay with T-47D breast; -15.1% (active) in the assay with BT-549 breast; 1.33% (active) in the assay with MDA-MB-435 melanoma. For the same compound, the growth is 7.96% (active) in the assay on SW-620 colon; 17.2% in the assay with MCF7 breast; -40.6% (active) in the assay on HCT-116 colon; 9.52% (active) in the assay on HCC-2998 colon; 15.9% with KM12 colon.

For `c1csc(-c2cn3nc(-c4c[nH]c5ccccc45)sc3n2)c1`, the growth in the assay on SR leukemia is 14.5%; with RPMI-8226 leukemia, 17.1%; in the assay with OVCAR-8 ovarian it was 29.2%; with OVCAR-5 ovarian, 37.1%; with SK-OV-3 ovarian, 26.4%; with IGROV1 ovarian it was 30.6%. Moreover, the growth is -7.97% (active) in the assay with OVCAR-3 ovarian; 29.1% in the assay on HS 578T breast; 12% in the assay on NCI/ADR-RES ovarian; 23.9% in the assay with T-47D breast; 38% in the assay on BT-549 breast; -38.4% (active) with MDA-MB-435 melanoma. Moreover, the growth with SW-620 colon was 22.5%; in the assay on MCF7 breast, 13%; in the assay with HCT-116 colon, 14.7%; with HCC-2998 colon it was 52.4%; in the assay on KM12 colon it was 23.8%.

Turning to `COc1c2c(cc3c1C(=O)N[C@@H]1[C@@H](O)[C@@H](O)[C@H](O)C[C@@H]31)OCCO2`, the growth is 92.1% with SR leukemia; 102% with RPMI-8226 leukemia; 100% with OVCAR-8 ovarian; 105% in the assay on OVCAR-5 ovarian; 98.6% in the assay with SK-OV-3 ovarian; 109% in the assay with IGROV1 ovarian. For the same compound, the growth is 104% in the assay on OVCAR-3 ovarian; 96.2% in the assay with HS 578T breast; 113% with NCI/ADR-RES ovarian; 99.5% in the assay with BT-549 breast; 108% in the assay on MDA-MB-435 melanoma; 104% in the assay on SW-620 colon. For the same compound, the growth in the assay with MCF7 breast is 93.9%; in the assay on HCT-116 colon, 102%; in the assay on HCC-2998 colon, 106%; with KM12 colon it was 99.1%.

For the compound `Cn1c(=O)[nH]c(=O)c2nc3c(nc21)-c1ccccc1C3=O`, the growth with SR leukemia is 100%; in the assay on RPMI-8226 leukemia it was 108%; with OVCAR-8 ovarian, 105%; in the assay on OVCAR-5 ovarian, 99.6%; in the assay with SK-OV-3 ovarian, 111%; with IGROV1 ovarian it was 108%. Also, the growth with OVCAR-3 ovarian is 107%; with HS 578T breast it was 104%; in the assay on NCI/ADR-RES ovarian, 95.2%; with T-47D breast it was 103%; in the assay with BT-549 breast, 104%; with MDA-MB-435 melanoma, 100%. Also, the growth in the assay on SW-620 colon is 105%; in the assay on MCF7 breast, 87.2%; with HCT-116 colon, 102%; in the assay with HCC-2998 colon, 101%; in the assay on KM12 colon, 103%.

Turning to `COc1ccc(C2CC(n3ccnc3)c3cc(OC)c(OC)c(OC)c32)cc1O` (stereo not given), the growth was 35.4% in the assay on SR leukemia; 94.6% in the assay with RPMI-8226 leukemia; 89.2% in the assay on OVCAR-8 ovarian; 107% in the assay with OVCAR-5 ovarian; 100% in the assay with OVCAR-4 ovarian; 82.4% with IGROV1 ovarian. Also, the growth is 57.1% with OVCAR-3 ovarian; 85.4% with HS 578T breast; 93.9% in the assay with NCI/ADR-RES ovarian; 94.3% in the assay on T-47D breast; 90.4% in the assay on BT-549 breast; 5% (active) in the assay on MDA-MB-435 melanoma. The growth in the assay on MCF7 breast is 44.8%; in the assay on HCT-116 colon, 81.1%; with HCC-2998 colon, 99.2%; in the assay with KM12 colon, 50.6%.

On to `COc1cc(-c2nccc3[nH]c(-c4cccc5[nH]ccc45)nc23)cc(OC)c1OC`, for which the growth is 8.9% (active) in the assay on SR leukemia; -43.6% (active) with RPMI-8226 leukemia; 18.2% in the assay on OVCAR-8 ovarian; 73.8% in the assay with OVCAR-5 ovarian; 15.1% in the assay on SK-OV-3 ovarian; 16.7% in the assay on OVCAR-3 ovarian. Also, the growth was 38.4% in the assay on HS 578T breast; 4.71% (active) with NCI/ADR-RES ovarian; 39.9% in the assay with T-47D breast; 42.5% in the assay on BT-549 breast; 1.47% (active) in the assay on MDA-MB-435 melanoma; 27% in the assay with SW-620 colon. The growth is 9.9% (active) with MCF7 breast, 4.28% (active) with HCT-116 colon, 21.6% with HCC-2998 colon and 16.9% with KM12 colon.
